IMPase Li inh: qHTS Assay for Identifying the Cell-Membrane Permeable IMPase Inhibitors: Potentiation with Lithium; CHO-M1 cells, IP1 TR-FRET (IP-One), carbachol + lithium; Potency, µM (titrated, usually from 59.4 µM), for inactives: at the highest dose activity, negative = IMPase inhibition, usual class: inhibitors; actives 0.35% (n = 210,000); AID 1457, 2008;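 note: IP1 builds up when IMPase is blocked and the TR-FRET signal falls; plate controls were basal vehicle for no effect and high inhibitor control for full effect; nearly all actives have a fitted effect of over 50% in size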
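CHO cells stably expressing M1 receptor (2000/well, cultured 16–30 h) treated 30 min at 37C with compound plus low lithium. Cytosolic IP1 by TR-FRET (665/620 ratio and 620 channel) after 10 min lysis; AC50 by Hill fit.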
ALDH1A1 inh: qHTS Assay for Inhibitors of Aldehyde Dehydrogenase 1 (ALDH1A1) | Aldehyde dehydrogenase 1A1 (Homo sapiens), P00352 | Purified ALDH1A1, NADH fluorescence, propionaldehyde substrate | Potency, µM (series often up to 75.3 µM), without a hit: at the highest dose activity, negative = inhibition, actives largely listed as inhibitors | actives 7.3% (n = 220,000); active = well fitted inhibition curve with a large enough effect, not every such curve was filed as active; inconclusive = small, poorly fitted or top-dose-only effect, or another doubt; inactive = no such curve, though single readings can be large or run the other way;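 note: plate controls were no enzyme wells and a reference inhibitor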
Target sequence (P00352 whole entry, looked up): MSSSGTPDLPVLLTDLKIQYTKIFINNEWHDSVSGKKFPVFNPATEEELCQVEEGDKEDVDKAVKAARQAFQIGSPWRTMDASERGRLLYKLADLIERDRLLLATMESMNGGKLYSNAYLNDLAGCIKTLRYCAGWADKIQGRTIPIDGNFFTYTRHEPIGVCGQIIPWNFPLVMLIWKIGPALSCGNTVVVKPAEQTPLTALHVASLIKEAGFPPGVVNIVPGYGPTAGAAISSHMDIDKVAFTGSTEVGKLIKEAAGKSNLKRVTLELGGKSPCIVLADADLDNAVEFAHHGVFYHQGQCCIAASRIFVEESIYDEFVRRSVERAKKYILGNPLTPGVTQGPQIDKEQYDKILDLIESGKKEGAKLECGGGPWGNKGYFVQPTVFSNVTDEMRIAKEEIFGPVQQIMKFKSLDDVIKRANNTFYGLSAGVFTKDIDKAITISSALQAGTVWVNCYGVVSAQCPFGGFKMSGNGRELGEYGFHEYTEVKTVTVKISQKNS
Luc counter: Counterscreen for Luciferase (Kinase-Glo TM) Inhibition; Luciferin 4-monooxygenase (Photuris pensylvanica), Q27757; Kinase-Glo luciferase, ATP luminescence, 8 min; Potency, µM (series often up to 38.3 µM), for the others: at the top dose activity change, negative = inhibition, usual class: inhibitors; actives 0.28% (n = 200,000); note: nearly all actives have a fitted effect of over 60% in size
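Recombinant Kinase-Glo luciferase, 10 uM ATP (linear range), luciferin; imidazole pH 7.2 / KCl / MgCl2 / Tween / BSA buffer; 8 min RT; luminescence.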
HPGD block: qHTS Assay for Inhibitors of HPGD (15-Hydroxyprostaglandin Dehydrogenase); purified HPGD, NADH fluorescence kinetic, PGE2 substrate; Potency, µM, inactives show at the top dose activity change, negative = inhibition, usual class: inhibitors; actives 4.3% (n = 150,000); AID 894, 2007; active = well fitted inhibition curve with a large enough effect, not every such curve was filed as active; inconclusive = small, poorly fitted or top-dose-only effect, or another doubt; inactive = no such curve, though single readings can be large or run the other way
Target sequence (P15428 whole entry, looked up): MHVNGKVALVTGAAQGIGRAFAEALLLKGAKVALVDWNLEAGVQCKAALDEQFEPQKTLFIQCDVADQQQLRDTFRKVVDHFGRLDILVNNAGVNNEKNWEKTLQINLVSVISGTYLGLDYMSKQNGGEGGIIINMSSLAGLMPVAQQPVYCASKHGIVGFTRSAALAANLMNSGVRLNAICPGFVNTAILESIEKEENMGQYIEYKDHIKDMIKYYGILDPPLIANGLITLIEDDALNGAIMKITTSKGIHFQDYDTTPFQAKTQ
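20 nM HPGD preincubated 15 min at room temperature with compound in 50 mM Tris-HCl pH 8, 0.01% Tween 20. Started with 1 mM NAD+ and 30 uM prostaglandin E2; NADH fluorescence (360/450 nm) read 5 times over 30-s intervals, last minus first.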
LMNA splice mod: qHTS Assay for Modulators of Lamin A Splicing. actives 0.01% (n = 200,000). Potency, µM (titrated, usually from 46.1 µM), for inactives: at the top dose ratio change, negative = inhibition, usual class: inhibitors. HeLa LMNA splicing GFP/RFP minigene ratio, 48 h; active = well fitted inhibition curve with a large enough effect in the signal ratio, with a control signal flat, not every such curve was filed as active; inconclusive = small, poorly fitted or top-dose-only effect, or effect the other way, or a change in a side signal; the % refers to the signal ratio
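S3 HeLa stable clones carrying a lamin A-EGFP splicing minigene plus DsRed2 were seeded at 600 cells/well in Opti-MEM with 2% FBS, pin-dosed and incubated 48 h at 37°C. Acumen cytometry (488 nm) gave the GFP/RFP total-intensity ratio.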
Active calls of the source: *; ? = inconclusive; nt = not tested or not shown; [ ] = remark or other dose. Only some compounds are listed: those with a hit (about 9% of all), similar ones and a draw of the others. Unless noted, calls come from the whole dose curve; as a rule, active = well fitted curve in the direction sought with a large enough effect; inconclusive = small, poorly fitted or top-dose-only effect, or another doubt; inactive = no such curve, though single readings can be large; an effect the other way counts as inactive or inconclusive. Unless noted, % is set by controls: 0 for no effect and ±100 for the full control effect; potency is the fitted concentration of half-maximal effect.

SMILES	IMPase Li inh	ALDH1A1 inh	Luc counter	HPGD block	LMNA splice mod
CCCCN1C(=O)c2ccc(C(=O)NCCN3C(=O)S/C(=C\c4cccnc4)C3=O)cc2C1=O	4.7%	1.26µM*	1.8%	-16.4%	?
Cc1cc(C)c2nc(N3CCC(C(=O)N4CCCC4)CC3)sc2c1	21.1%[38.3 µM]	-12.3%	-2.6%	12.6µM*	?
C[C@@]1(C(NC(=O)c2cccs2)c2ccc(-c3ccccc3)cc2)C[C@H]1C1CCCCC1 (stereo partly drawn)	-0.5%	6.4%	1.2%	-10.1%	nt
c1coc(-c2nnc3sc(Cc4cccs4)nn23)c1	21.5%[38.3 µM]	20µM*	-7.6%	?	-16.4%
ICCc1ccccc1	4.3%	3.55µM*	nt	10µM*	nt
Cc1ccc(C(=O)c2cc([N+](=O)[O-])ccc2N2CC(C)OC(C)C2)cc1 (stereo not drawn)	13.0%	?	-0.9%	-5.2%	?
O=c1c2ccccc2sn1-c1ccc(S(=O)(=O)N2CCCC2)cc1	1.4%[38.3 µM]	0.891µM*	-3.4%	0.708µM*	-2.0%
CC(C)CSc1nc2c(c(=O)[nH]c(=O)n2C)n1CC(O)COc1cccc2ccccc12 (stereo not drawn)	-7.4%[38.3 µM]	17.8µM*	-4.2%	12.6µM*	0.2%
Cc1nonc1C(=O)N/N=C/c1ccc(O)cc1O	5.2%	8.5%	-2.6%	nt	?
O=C(CN1NS(=O)(=O)c2ccccc2C1=O)Nc1ccccc1OC(F)F	-6.8%[38.3 µM]	-19.2%	3.4%	-7.8%	5.2%
O=C(Cc1n[nH]c(=O)c2ccccc12)OCC(=O)c1ccc2c(c1)OCCO2	-6.8%[38.3 µM]	-11.1%	0.5%	-22.5%	?
CCOCC(=O)Nc1ccc([N+](=O)[O-])cc1C	2.1%	?	-2.2%	nt	nt
CCCC(C)C(=O)OCC(=O)Nc1ccc(Br)cc1 (stereo not drawn)	-4.7%	11.2µM*	1.8%	nt	nt
COc1ccc(Cl)cc1NC(=O)CSc1nnc(CN2CCOCC2)n1-c1ccc(Cl)cc1	25.5%[38.3 µM]	0.1%	-3.4%	-0.8%	2.0%
O=C(CN(Cc1ccco1)C(=O)CNS(=O)(=O)c1ccc(F)cc1)NCCc1ccccc1	32.4%[38.3 µM]	4.0%	1.2%	-6.9%	-4.5%
O=C(N/N=C/C=C\c1ccccc1[N+](=O)[O-])c1ccccn1	-6.1%	-13.3%	-1.8%	-24.8%	-5.7%
O=C(Nn1c(-c2ccncc2)nc2ccccc2c1=O)c1ccc([N+](=O)[O-])cc1Cl	9.6%	-4.9%	-1.0%	nt	0.4%[46 µM]
O=[N+]([O-])c1ccc(N/N=C2/CCCCC2c2ccccn2)cc1 (stereo not drawn)	15.7%	0.0447µM*	2.1%	-13.7%	-1.6%
C/C(=N/NC(=O)CSc1nc2ccccc2s1)c1ccncc1	nt	20µM*	nt	nt	nt
O=C(NCc1cccnc1)c1cccnc1-c1nc2ccccc2s1	10.2%[38.3 µM]	20µM*	17.6%	-18.5%	-3.8%
O=C(NC(=S)Nc1nc2c(s1)CSc1ccccc1-2)c1ccccc1	-10.5%[38.3 µM]	?	-2.4%	20µM*	-21.3%
C=CCn1c(N2CCOCC2)nc2c1c(=O)[nH]c(=O)n2C	-4.3%	8.4%	5.6%	nt	?
Cc1nc(SCC(O)CCl)c([N+](=O)[O-])[nH]1 (stereo not drawn)	3.8%	14.1µM*	2.4%	-5.3%	-2.2%
Cc1ccc(C(=O)N(Cc2ccco2)c2ccccn2)cc1	nt	nt	nt	nt	19.5%[46 µM]
C=CCN(C(=O)CSc1nc2[nH]ncc2c(=O)n1-c1ccccc1OC)c1ccccc1	1.0%[38.3 µM]	12.6µM*	-1.6%	-2.2%	?
SMILES	IMPase Li inh	ALDH1A1 inh	Luc counter	HPGD block	LMNA splice mod
COc1cccc(-c2oc3ccccc3c(=O)c2O)c1	8.8%	-10.6%	-4.5%	?	nt
Cc1nnc(SCC(=O)NCc2cccs2)n1-c1ccccc1	-18.3%[38.3 µM]	-4.1%	0.9%	1.9%	6.9%
COc1ccccc1NC(=S)NC(=O)c1c(-c2ccccc2Cl)noc1C	5.0%	0.891µM*	-0.8%	nt	nt
Cn1c(=O)cc(OCCCC(=O)NCc2ccco2)c2ccccc21	23.0%[38.3 µM]	20µM*	-3.3%	20µM*	?
O=C(c1nc2ccccc2s1)N1CCSCC1	13.4%[38.3 µM]	-0.6%	0.3%	8.91µM*	-1.4%
CC(C)OC(=O)CSc1nnc(-c2cccnc2)n1N	-2.8%[38.3 µM]	8.9%	1.6%	-12.0%	-5.6%
CC(C)(C)c1ccc(C(=O)NC(=S)Nc2ccc(N3CCOCC3)cc2)cc1	24.0%	10µM*	-2.5%	-5.3%	?
OCCN[C@@H]1c2cc(Cl)ccc2-c2c(Cl)cc(Cl)cc21	2.1%	4.2%[13.5 µM]	-1.5%[7.66 µM]	3.6%	nt
NC(N)=Nc1ccc(-c2ccc(N=C(N)N)cc2)cc1	-1.5%	4.3%[13.5 µM]	0.3%[7.66 µM]	-6.7%	nt
O=c1[nH]c2ccc(S(=O)(=O)N3CCCCC3)cc2o1	2.7%	-0.7%	1.6%	-0.1%	-7.9%
CC(NC(=O)CSc1nnc(CC(=O)Nc2ccc(Cl)c(Cl)c2)n1C)c1ccccc1 (stereo not drawn)	-2.6%[38.3 µM]	?	0.5%	28.2µM*	4.6%
CN(C)c1cc(N/N=C/c2ccc(Cl)cc2)nc(N(C)C)n1	9.8%	-4.3%	0.4%	nt	nt
Cc1ccc(N(CC(=O)NCCSCc2ccco2)S(=O)(=O)c2ccc(F)cc2)cc1	21.9%	20µM*	0.0%	nt	?
COc1cccc2cc(C(=O)N3C(C)CCCC3C)c(=O)oc12 (stereo not drawn)	-4.3%	-8.1%	-2.3%	28.2µM*	-7.8%
O=C(CCCCCNC(=O)c1ccccc1)N/N=C/c1ccc(O)cc1O	8.3%	5.6%	2.3%	28.2µM*	-3.9%
CCOc1cccc(/C(O)=C2/C(=O)C(=O)N(CCOC)C2c2ccco2)c1 (stereo not drawn)	5.8%[38.3 µM]	25.1µM*	2.3%	-22.2%	13.3%
CCc1ccc(N2C(=O)N(CC(=O)C(C)(C)C)c3ccccc3S2(=O)=O)cc1	nt	nt	nt	nt	-7.6%[46 µM]
Cc1ccc(/C=N/NC(=O)CSc2nnc(-c3ccccc3)n2-c2ccc(Cl)cc2)o1	0.0%	?	3.0%	-1.3%	19.4%
CCOCC(=O)Nc1ccc(S(=O)(=O)N2CCOCC2)cc1	1.5%	10µM*	-3.5%	-1.2%	-10.1%
c1ccc(Cn2nnc3c(NCCN4CCOCC4)ncnc32)cc1	32.8%[38.3 µM]	?	-6.9%	-25.5%	8.6%
COc1cccc(/C=C/c2onc(C)c2S(=O)(=O)N2CCC(C(=O)N3CCC(C)CC3)CC2)c1	nt	nt	nt	nt	2.4%[46 µM]
CCCOC(=O)CSc1nnc2ccc3ccccc3n12	nt	nt	nt	nt	8.7%[46 µM]
c1ccc2c(c1)ncn2CCCCOc1ccc2c(c1)CCC2	47.9%[38.3 µM]	14.1µM*	-1.5%	?	?
O=C[C@@H]1CCCN1C(=O)[C@@H]1CCCN1C(=O)OCc1ccccc1	11.5%	7.94µM*	nt	nt	nt

From PubChem BioAssay
